Molecules are shown by their SMILES. Several values for one entry are separate records, joined by “and”; a condition that tells them apart may be missing. Equal values may be shown once. Results filed as inconclusive are left out. Activity calls are given as the source filed them. Unless noted, calls follow the shape of the dose curve; as a rule, active = well fitted curve in the direction sought with a large enough effect in the repeat runs; inconclusive = weak or mixed curves; inactive = no such curve, though single readings can be large; an effect the other way counts as inactive or inconclusive.

Test [1] is described as follows: qHTS assay to identify small molecule antagonists of the estrogen receptor alpha (ER-alpha) signaling pathway using the BG1 cell line in the presence of 0.1 nM 17-beta-estradiol - cell viability counter screen (AID 1259241). Also: nearly all actives have a fitted effect of over 40% in size. The method, boiled down:
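Live-cell protease activity (CellTiter-Fluor fluorescence, 30 min) was read in the same wells after VM7Luc4E2 cells had been exposed to compounds with 0.1 nM 17beta-estradiol for 22 hr at 37C.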

A short description of test [2]: qHTS assay to identify small molecule antagonists of the androgen receptor (AR) signaling pathway using the MDA cell line in the presence of 0.5 nM R1881 - cell viability counter screen (AID 1259242). Also: nearly all actives have a fitted effect of over 45% in size. The method, boiled down:
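Concentration-response screen of compounds for toxicity in MDA-kb2 reporter cells: 16 hr at 37C with 0.5 nM R1881, endpoint live-cell protease fluorescence measured in the reporter wells.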
For orientation: Quantitative high-throughput screening tests each substance at several concentrations.

For test [3], the target named is Androgen receptor (Homo sapiens) (UniProt P10275). As to the kind of experiment: qHTS assay to identify small molecule antagonists of the androgen receptor (AR) signaling pathway using the MDA cell line in the presence of 0.5 nM R1881 (AID 1259243). Also: nearly all actives have a fitted effect of over 50% in size. A digest of the protocol:
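With R1881 held at 0.5 nM (final), compound effects on MMTV-luciferase expression in MDA-kb2 cells were scored by luminescence after a 16 hr, 37C incubation.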

Test [4] has as its target Estrogen receptor (Homo sapiens) (UniProt P03372). Put plainly: qHTS assay to identify small molecule antagonists of the estrogen receptor alpha (ER-alpha) signaling pathway using the BG1 cell line in the presence of 0.1 nM 17-beta-estradiol (AID 1259244). Also: nearly all actives have a fitted effect of over 50% in size. The method, boiled down: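 Compounds were tested against 0.1 nM (final) 17beta-estradiol in VM7Luc4E2 cells, which express full-length ER-alpha and an ERE-luciferase reporter; luminescence was recorded following 22 h exposure.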

Test [5] in a line: qHTS assay to identify small molecule HDAC inhibitors (AID 1259364). Also: potency is read from the fitted curve at half-maximal effect.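 Also: wild-type HCT-116 cells with endogenous class I/II HDAC activity; nearly all actives have a fitted effect of over 45% in size.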 The method, boiled down:
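Screening used wild-type human colon HCT-116 cells incubated overnight, dosed with compounds for 2 hours, and assayed with a homogeneous luminogenic HDAC I/II reagent for 30 minutes at room temperature.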

Test [6] is described as follows: qHTS assay to identify small molecule agonists of the sonic hedgehog signaling (Shh) pathway - cell viability counter screen (AID 1259366). Also: nearly all actives have a fitted effect of over 50% in size. The method, boiled down:
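CellTiter-Fluor fluorescence read-out, 1 hr at 37C, added after 23hr compound exposure. Cells: 3T3 Gli1-Luc, an NIH/3T3 clone with stably integrated Gli1-Luc reporter, plated 4hr before compound.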

A short description of test [7]: qHTS assay to identify small molecule antagonists of the sonic hedgehog signaling (Shh) pathway - cell viability counter screen (AID 1259367). Also: nearly all actives have a fitted effect of over 55% in size. A digest of the protocol:
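Conditioned medium drove Shh signaling in 3T3 Gli1-Luc cells exposed to compounds at 37C and 5% CO2. Viability was determined from CellTiter-Fluor fluorescence, with reagent incubated 1 hr after 23 hr of treatment.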

The nature of test [8]: qHTS assay to identify small molecule agonists of the sonic hedgehog signaling (Shh) pathway (AID 1259368; calls by dose curve;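 also: NIH/3T3-derived 3T3Gli1-Luc cells carrying a stable Gli1-driven firefly luciferase reporter; series mostly up to about 92 µM; nearly all actives have a fitted effect of over 15% in size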). The method, boiled down:
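Hedgehog pathway agonism scored by increased firefly luciferase luminescence in 3T3Gli1-Luc cells treated 24 hr at 37 C; detection used a 30 min room-temperature reagent incubation.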

The nature of test [9]: qHTS assay to identify small molecule antagonists of the sonic hedgehog signaling (Shh) pathway (AID 1259369; calls by dose curve; also: nearly all actives have a fitted effect of over 45% in size; also: potency is read from the fitted curve at half-maximal effect). A digest of the protocol:
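NIH/3T3 stable Gli1-Luc clone, 2,000 cells/well, 4hr settle; cpd + conditioned medium 24hr; Luc reagent 30min RT; luminescence.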

Test [10] deals with Estrogen receptor beta (Homo sapiens) (UniProt Q92731). Put plainly: qHTS assay to identify small molecule agonists of the estrogen receptor beta (ER-beta) signaling pathway (AID 1259377; active = well fitted activation curve with a large enough effect in the signal ratio in the repeat runs, not every such curve was filed as active; the % refers to the signal ratio). A digest of the protocol: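 Beta-lactamase reporter readout: fluorescence of LiveBLAzer B/G FRET substrate after 2 h at room temperature, following 16 h compound treatment of ER-beta-UAS-bla HEK293T cells at 37C in 2% charcoal-stripped FBS medium.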

The target is the same in test [11]. As to the kind of experiment: qHTS assay to identify small molecule antagonists of the estrogen receptor beta (ER-beta) signaling pathway (AID 1259378; active = well fitted inhibition curve with a large enough effect in the signal ratio in the repeat runs, not every such curve was filed as active; the % refers to the signal ratio). The method, boiled down: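 ER-beta-UAS-bla HEK293T (GripTite) cells in 2% charcoal-stripped FBS medium were preincubated 6 hr at 37C, dosed with compound, then stimulated with 1 nM E2 (final) for 16 hr; beta-lactamase reporter read by B/G FRET fluorescence after 2 hr substrate loading.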

Test [12] is described as follows: qHTS assay to identify small molecule agonists of the androgen receptor (AR) signaling pathway in the presence of an antagonist - cell viability counter screen (AID 1259379).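 Also: MDA-kb2 human breast cancer cells carrying an MMTV luciferase reporter; series mostly up to about 92 µM; nearly all actives have a fitted effect of over 25% in size.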 The method, boiled down:
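MDA-kb2 viability measured by CellTiter-Fluor fluorescence in the same wells as the luciferase signal; nilutamide 3.0uM final; 15-point compound titration; 16 hr at 37C.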

The nature of test [13]: qHTS assay to identify small molecule agonists of the estrogen receptor beta (ER-beta) signaling pathway - cell viability counter screen (AID 1259380). Also: nearly all actives have a fitted effect of over 30% in size. The method, boiled down: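 Measured: luminescence from CellTiter-Glo after 30 min at room temperature, added to wells already read for the LiveBLAzer FRET reporter (2 hr substrate); ER-beta-UAS-bla HEK293T cells had 16 hr compound treatment at 37C, 5% CO2.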

Test [14] has as its target Androgen receptor (Homo sapiens) (UniProt P10275). Put plainly: qHTS assay to identify small molecule agonists of the androgen receptor (AR) signaling pathway in the presence of an antagonist (AID 1259381; calls by dose curve; also: nearly all actives have a fitted effect of over 15% in size). The method, boiled down:
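Luminescent ONE-Glo read, 30min at room temperature, follows 16hr compound exposure (15 concentrations) of MDA-kb2 cells at 37C, 0% CO2, with nilutamide added at 3.0uM final.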

The nature of test [15]: qHTS assay to identify small molecule antagonists of the estrogen receptor beta (ER-beta) signaling pathway - cell viability counter screen (AID 1259382). Also: series mostly up to about 92 µM; nearly all actives have a fitted effect of over 55% in size. The method, boiled down: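 Readout: luminescence, CellTiter-Glo, same wells as bla assay. System: ER-beta-UAS-bla GripTite HEK293T, 2% charcoal-stripped FBS. Exposure: compounds plus 1nM 17-beta-estradiol, 16 hr, 37C.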

Test [16] has as its target Estrogen receptor (Homo sapiens) (UniProt P03372). As to the kind of experiment: qHTS assay to identify small molecule agonists of the estrogen receptor alpha (ER-alpha) signaling pathway in the presence of an antagonist (AID 1259383; calls by dose curve; also: top concentration of the series differs between compounds; nearly all actives have a fitted effect of over 15% in size). A digest of the protocol:
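Quantitative HTS confirmation: compounds titrated at 15 concentrations onto estrogen-deprived VM7Luc4E2 cells carrying a four-ERE luciferase construct, with ICI-182,780 present at 10.0nM final. Signal is luminescence after 22hr exposure.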

Test [17] in a line: qHTS assay to identify small molecule phospholipidosis (PLD) inducers (AID 1259344; active = well fitted curve in the direction sought with a large enough effect; an effect the other way counts as inactive or inconclusive). A digest of the protocol:
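After 4 h attachment on collagen I, HepG2 cells were dosed with compound alongside LipidTOX Red, kept 24 h at 37 C, fixed, and imaged for lamellar phospholipid pits.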

A short description of test [18]: qHTS assay to identify small molecule agonists or antagonists of the thyroid stimulating hormone receptor (TSHR) signaling pathway - wild type cell line counter screen (AID 1259384; calls by dose curve). The method, boiled down: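 Wild-type HEK293 cells were plated 18 h at 37 C/5% CO2, pin-dosed with compound plus Ro20-1724 medium, held 30 min at room temperature, then given cAMP-d2 and anti-cAMP-cryptate; fluorescence was read after 1 h. Fifteen concentrations, triplicate.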

Test [19] can be described thus: qHTS assay to identify small molecule HDAC inhibitors - cell viability counter screen (AID 1259365). Also: series mostly up to about 92 µM; nearly all actives have a fitted effect of over 50% in size. The method, boiled down:
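HCT-116 (wild type), 1,500 cells/well, overnight 37C/5% CO2; compound in DMSO 2hr; CellTiter-Glo 30min RT; luminescence read.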

Test [20] deals with Thyrotropin receptor (Homo sapiens) (UniProt P16473). Put plainly: qHTS assay to identify small molecule antagonists of the thyroid stimulating hormone receptor (TSHR) signaling pathway (AID 1259385; calls by dose curve; also: nearly all actives have a fitted effect of over 20% in size). A digest of the protocol:
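TSHR-HEK293 cells were plated and held 18 h at 37C/5% CO2, then given compound plus Ro20-1724 and stimulated with TSH at 1.5 ng/mL final. After 30 min at room temperature, cAMP was detected with cAMP-d2/anti-cAMP-cryptate (1 h) by fluorescence.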

Chain of Estrogen receptor beta (Homo sapiens) (Q92731 whole entry, looked up): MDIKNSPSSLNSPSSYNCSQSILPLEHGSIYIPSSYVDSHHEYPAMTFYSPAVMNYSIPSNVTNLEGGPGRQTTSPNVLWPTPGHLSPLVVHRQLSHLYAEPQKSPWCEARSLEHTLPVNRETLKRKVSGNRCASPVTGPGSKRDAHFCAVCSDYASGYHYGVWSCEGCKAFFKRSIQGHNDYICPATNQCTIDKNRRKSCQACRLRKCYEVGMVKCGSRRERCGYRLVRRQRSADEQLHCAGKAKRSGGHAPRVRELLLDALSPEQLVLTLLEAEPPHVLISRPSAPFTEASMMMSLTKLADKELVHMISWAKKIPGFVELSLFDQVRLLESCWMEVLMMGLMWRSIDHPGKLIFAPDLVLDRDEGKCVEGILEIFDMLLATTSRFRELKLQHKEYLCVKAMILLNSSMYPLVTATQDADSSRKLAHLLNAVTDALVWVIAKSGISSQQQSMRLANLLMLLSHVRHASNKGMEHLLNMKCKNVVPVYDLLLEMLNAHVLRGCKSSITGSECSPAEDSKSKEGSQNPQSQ
Chain of Estrogen receptor (Homo sapiens) (P03372 whole entry, looked up): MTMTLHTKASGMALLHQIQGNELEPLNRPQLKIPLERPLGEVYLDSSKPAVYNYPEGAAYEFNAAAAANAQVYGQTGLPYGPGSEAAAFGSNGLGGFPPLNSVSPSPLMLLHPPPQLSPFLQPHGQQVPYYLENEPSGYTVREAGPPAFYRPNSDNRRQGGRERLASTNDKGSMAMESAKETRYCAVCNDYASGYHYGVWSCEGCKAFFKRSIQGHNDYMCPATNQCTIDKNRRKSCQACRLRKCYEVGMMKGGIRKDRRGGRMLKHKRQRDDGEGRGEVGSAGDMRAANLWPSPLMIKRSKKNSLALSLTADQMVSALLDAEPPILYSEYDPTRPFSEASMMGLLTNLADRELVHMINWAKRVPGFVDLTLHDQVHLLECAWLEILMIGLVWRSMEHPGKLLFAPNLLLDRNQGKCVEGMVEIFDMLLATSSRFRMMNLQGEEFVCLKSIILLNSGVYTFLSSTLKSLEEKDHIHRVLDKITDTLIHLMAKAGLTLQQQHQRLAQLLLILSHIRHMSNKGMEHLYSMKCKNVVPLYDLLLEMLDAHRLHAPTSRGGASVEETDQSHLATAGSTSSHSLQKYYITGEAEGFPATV
Chain of Androgen receptor (Homo sapiens) (P10275 whole entry, looked up): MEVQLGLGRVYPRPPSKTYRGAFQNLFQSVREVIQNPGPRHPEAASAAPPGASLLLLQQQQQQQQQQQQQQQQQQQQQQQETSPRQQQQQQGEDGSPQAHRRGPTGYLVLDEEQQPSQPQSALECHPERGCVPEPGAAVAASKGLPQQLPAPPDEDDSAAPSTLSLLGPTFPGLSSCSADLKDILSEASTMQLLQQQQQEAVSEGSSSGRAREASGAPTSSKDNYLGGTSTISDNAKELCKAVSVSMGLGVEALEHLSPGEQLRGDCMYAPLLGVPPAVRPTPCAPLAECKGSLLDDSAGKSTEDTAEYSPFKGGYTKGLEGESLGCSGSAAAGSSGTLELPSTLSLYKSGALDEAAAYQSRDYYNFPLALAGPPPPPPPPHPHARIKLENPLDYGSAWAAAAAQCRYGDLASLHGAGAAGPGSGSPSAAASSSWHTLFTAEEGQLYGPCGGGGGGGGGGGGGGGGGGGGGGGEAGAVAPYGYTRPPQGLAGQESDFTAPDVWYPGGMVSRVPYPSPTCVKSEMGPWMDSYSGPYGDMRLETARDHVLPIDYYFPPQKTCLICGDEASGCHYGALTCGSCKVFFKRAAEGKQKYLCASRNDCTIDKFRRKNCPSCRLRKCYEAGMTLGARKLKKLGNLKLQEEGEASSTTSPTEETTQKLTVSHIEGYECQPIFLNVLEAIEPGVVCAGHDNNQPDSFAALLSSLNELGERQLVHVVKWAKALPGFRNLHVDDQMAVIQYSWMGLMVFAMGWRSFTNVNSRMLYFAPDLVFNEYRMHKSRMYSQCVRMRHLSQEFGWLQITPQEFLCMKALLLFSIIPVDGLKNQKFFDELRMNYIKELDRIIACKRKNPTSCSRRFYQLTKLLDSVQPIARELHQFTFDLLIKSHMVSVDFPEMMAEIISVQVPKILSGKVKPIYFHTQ
Chain of Thyrotropin receptor (Homo sapiens) (P16473 whole entry, looked up): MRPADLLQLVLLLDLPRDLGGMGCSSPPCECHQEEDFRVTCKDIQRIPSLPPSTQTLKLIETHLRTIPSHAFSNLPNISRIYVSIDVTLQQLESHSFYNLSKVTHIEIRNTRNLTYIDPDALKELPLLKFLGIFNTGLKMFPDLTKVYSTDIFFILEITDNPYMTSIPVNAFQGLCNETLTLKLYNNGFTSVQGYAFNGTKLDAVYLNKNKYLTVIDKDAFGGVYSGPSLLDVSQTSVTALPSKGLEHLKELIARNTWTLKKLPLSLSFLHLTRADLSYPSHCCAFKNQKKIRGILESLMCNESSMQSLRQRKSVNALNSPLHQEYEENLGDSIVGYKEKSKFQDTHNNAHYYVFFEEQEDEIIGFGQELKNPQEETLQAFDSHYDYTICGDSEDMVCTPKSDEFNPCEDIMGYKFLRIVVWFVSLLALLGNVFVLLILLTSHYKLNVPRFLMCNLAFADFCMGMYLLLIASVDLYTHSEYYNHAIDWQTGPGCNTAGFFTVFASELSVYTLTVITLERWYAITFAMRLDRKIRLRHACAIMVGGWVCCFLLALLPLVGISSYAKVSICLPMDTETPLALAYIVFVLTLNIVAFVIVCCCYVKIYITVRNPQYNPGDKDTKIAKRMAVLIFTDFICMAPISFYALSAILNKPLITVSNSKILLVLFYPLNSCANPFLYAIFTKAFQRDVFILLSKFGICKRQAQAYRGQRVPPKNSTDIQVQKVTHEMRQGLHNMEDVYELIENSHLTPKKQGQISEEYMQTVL

Consider `Cc1cccc(C)c1O`, for which the Potency entry in test [1], in [2], in [3], in [4], in test [5] and in test [6] was “inactive” throughout. Also, the Potency result in test [7], in [9], in test [11], in test [12], in test [13] and in test [15] was “inactive” in each case. In test [16], the Potency result is “inactive”. The molecule was classed as inactive in test [8], in [10] and in test [14].

Turning to `COc1cc(O)c(C(=O)c2ccccc2)cc1S(=O)(=O)O`, the Potency result in test [1], in [2], in [3], in test [4], in test [17] and in test [5] was “inactive” in each case. In addition, the Potency result in [6], in test [7], in test [9], in test [11], in [12] and in test [13] was “inactive” throughout. Moreover, the Potency entry in test [15], in test [16] and in test [18] was “inactive” each time. Further, the molecule was classed as inactive in test [8], in test [10] and in [14].

Take `CCOC(=O)C(C)(C)Oc1ccc(Cl)cc1`: the Potency result in test [1], in test [2], in test [4], in test [17], in test [5] and in [6] was “inactive” throughout. Also, the Potency result in test [7], in test [9], in test [11], in [12], in [15] and in test [16] was “inactive” in each case. Besides, the Potency result in test [18] is “inactive”. Moreover, the result in [19], in [8], in [10] and in test [20] was inactive.

Regarding `c1ccc2[nH]c(-c3cscn3)nc2c1`, the Potency result in test [1], in test [2], in test [3], in test [4], in test [17] and in test [6] was “inactive” in each case. Moreover, the Potency entry in test [7], in test [11], in test [12], in test [15], in test [16] and in test [18] was “inactive” each time. Moreover, in [5], the Potency is 9.75 µM (active) and 486 nM (active) and 1.19 µM (active). Moreover, the molecule was classed as inactive in test [19], in test [8], in [10] and in test [14].

With `NC(=O)OCC(COC(N)=O)c1ccccc1`, the Potency entry in test [1], in [2], in test [3], in test [4], in test [17] and in [5] was “inactive” in each case. The Potency entry in test [6], in [7], in test [9], in test [12], in test [13] and in test [15] was “inactive” each time. Also, the Potency entry in test [16] and in test [18] was “inactive” in each case. The result in test [19], in [8], in test [14] and in test [20] was inactive.

With `O=c1c(-c2ccc(O)cc2)coc2cc(O)cc(O)c12`, the Potency entry in [1], in [2], in test [3], in [17], in [6] and in [7] was “inactive” throughout. For the same molecule, the Potency result in test [12], in [15] and in test [18] was “inactive” throughout. In addition, the Potency is 8.49 µM (active) and 6.86 µM (active) and 9.44 µM (active) in [5]; 10.7 µM (active) in test [9]. The result in [8] and in test [14] was inactive.

In the case of `CC1(C)O[C@@H]2[C@@H](CO[C@@]3(COS(N)(=O)=O)OC(C)(C)O[C@@H]23)O1`, the Potency result in test [1], in [2], in [4], in [17], in test [5] and in test [6] was “inactive” throughout. Besides, the Potency entry in test [7], in [11], in test [12], in test [13], in [15] and in test [16] was “inactive” in each case. Moreover, the Potency result in test [18] was “inactive”. The outcome in test [19], in [8], in test [10] and in [20] was inactive.

Values taken from PubChem BioAssay (Tox21).
